PubChem BioAssay (NCI)
The panel holds about 79,000 compounds, 15% with a hit somewhere; the sample as a whole holds those more often. Active and inactive are the calls of the source. Cut-off read from the data, not from the text of the source: active = growth inhibition above about 70%; inactive = the rest.

What was measured:
[1] = NCI Yeast Anticancer Drug Screen. Data for the rad52 strain (AID 147);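 note: 0% = growth of vehicle-treated control cultures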; details: S. cerevisiae rad52 mutant growth inhibition, hits give high values
Procedure, shortened: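 The repair-mutant yeast strain was incubated with compounds, then growth was read and inhibition derived relative to vehicle.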

[2] = NCI Yeast Anticancer Drug Screen. Data for the wt1 strain (AID 149);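 note: 0% = growth of vehicle-treated wt1 cultures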; details: S. cerevisiae wt1 strain (SPY 50644) growth inhibition, hits give high values
Procedure, shortened: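 wt1 yeast, compound-treated; % growth inhibition vs vehicle control.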

[3] = NCI Yeast Anticancer Drug Screen. Data for the rad50EPP+ strain (AID 151);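 note: 0% = growth of vehicle-treated control cultures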; details: S. cerevisiae rad50 mutant strain, hits give high values
Procedure, shortened: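 Vehicle-normalised growth inhibition; rad50EPP+ yeast strain, altered in DNA damage repair, compound-treated.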

[4] = NCI Yeast Anticancer Drug Screen. Data for the mgt1 strain (AID 153); details: S. cerevisiae mgt1 mutant growth inhibition, hits give high values
Procedure, shortened: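 Vehicle-normalized growth inhibition is determined in mgt1 yeast, a strain selected for a defined alteration in DNA repair or cell cycle control.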

[5] = NCI Yeast Anticancer Drug Screen. Data for the rad50 strain (AID 155);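 note: 0% = growth of vehicle-only cultures of the same strain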; details: S. cerevisiae rad50 strain growth inhibition, hits give high values
Procedure, shortened: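 Genetically altered yeast (DNA repair pathway); compound treatment; growth inhibition vs vehicle ctrl.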

[6] = NCI Yeast Anticancer Drug Screen. Data for the mec2-1 strain (AID 157); details: S. cerevisiae mec2-1 strain, hits give high values
Procedure, shortened: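 Mutant yeast (mec2-1) grown with compound; growth inhibition relative to vehicle control reported.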

[7] = NCI Yeast Anticancer Drug Screen. Data for the rad14 strain (AID 159);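 note: 0% = growth of vehicle-treated control cultures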; details: S. cerevisiae rad14 strain growth inhibition, hits give high values
Procedure, shortened: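 Test compounds were applied to a repair-deficient yeast strain. Its growth was then compared with that of cultures given vehicle alone, and inhibition was expressed relative to those controls.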

[8] = NCI Yeast Anticancer Drug Screen. Data for the sgs1 mgt1 strain (AID 161);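 note: 0% = growth of cultures given vehicle only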; details: S. cerevisiae sgs1 mgt1 strain, hits give high values
Procedure, shortened: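 Percent growth inhibition was derived by comparing compound-exposed mutant yeast with vehicle-exposed cultures. The strain carries alterations in DNA damage repair.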

[9] = NCI Yeast Anticancer Drug Screen. Data for the CLN2oe strain (AID 163);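 note: 0% = growth of vehicle-only control cultures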; details: S. cerevisiae CLN2oe strain, hits give high values
Procedure, shortened: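 Compounds are applied to yeast harbouring a defined cell-cycle control change; reduced growth compared with vehicle-treated controls gives the value.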

[10] = NCI Yeast Anticancer Drug Screen. Data for the cln2 rad14 strain (AID 165);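 note: 0% = growth equal to vehicle treated cultures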; details: S. cerevisiae cln2 rad14 strain, hits give high values
Procedure, shortened: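 Readout is yeast growth inhibition versus vehicle-treated controls, using a strain with cln2 and rad14 alterations exposed to compound.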

[11] = NCI Yeast Anticancer Drug Screen. Data for the bub3 strain (AID 167); details: S. cerevisiae bub3 mutant strain, hits give high values
Procedure, shortened: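 Yeast carrying a defined mutation is treated with each compound, and growth is compared with that of vehicle-exposed cells to give inhibition.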

[12] = NCI Yeast Anticancer Drug Screen. Data for the wt2 strain (AID 169);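 note: 0% = growth of vehicle-treated yeast cultures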; details: S. cerevisiae wt2 strain growth inhibition, hits give high values
Procedure, shortened: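 Against vehicle-treated controls, the growth of yeast exposed to each compound was compared, and the inhibition was recorded.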

[13] = NCI Yeast Anticancer Drug Screen. Data for the mlh1 strain (AID 171);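 note: 0% = growth of vehicle-treated control cultures of the same strain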; details: S. cerevisiae mlh1 strain growth inhibition, hits give high values
Procedure, shortened: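 Measured: yeast growth. Reference: vehicle-treated controls. Organism: strain with a defined alteration affecting DNA damage repair or cell cycle control, treated with compound.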

[14] = NCI Yeast Anticancer Drug Screen. Data for the sgs1 strain (AID 173);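 note: 0% = growth of vehicle-only control cultures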; details: S. cerevisiae sgs1 mutant, hits give high values
Procedure, shortened: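 Each compound was added to cultures of the altered yeast strain. Growth was recorded, and inhibition was derived by comparison with vehicle controls.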

[15] = NCI Yeast Anticancer Drug Screen. Data for the mlh1 rad18 strain (AID 175); details: S. cerevisiae mlh1 rad18 strain growth inhibition, hits give high values
Procedure, shortened: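 Genetically defined yeast (DNA repair-deficient) exposed to compounds; growth inhibition determined relative to vehicle.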

[16] = NCI Yeast Anticancer Drug Screen. Data for the rad18 strain (AID 177); details: S. cerevisiae rad18 mutant growth inhibition, hits give high values
Procedure, shortened: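 Vehicle-treated cultures served as the baseline for scoring compound-induced growth inhibition in DNA-repair-mutant yeast.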

[17] = at 5.0 µM (retest, dose inferred, filed as 0.5)
[18] = at 50.0 µM (retest, dose inferred, filed as 5.0)

Measured: growth inhibition

CCCCNC1CCC2(SCCS2)c2[nH]c3ccccc3c21 (stereo unspecified)
active: [5]; at 50.0 µM 87.3% | [6]; at 50.0 µM 91.2% | [8]; at 50.0 µM 85.2% | [10]; at 50.0 µM 89.5% | [11]; at 50.0 µM 88.2% | [15]; at 50.0 µM 84.7%
inactive: [1]; at 1.2 µM 2% | [1]; at 3.7 µM 5% | [1]; at 11.0 µM 3% | [1]; at 33.0 µM 4% | [1]; at 100.0 µM 5% | [2]; at 1.2 µM 1% | [2]; at 3.7 µM 1% | [2]; at 11.0 µM 0% | [2]; at 33.0 µM 1% | [2]; at 100.0 µM 6% | [3]; at 1.2 µM -2% | [3]; at 3.7 µM -1% | [3]; at 11.0 µM -2% | [3]; at 33.0 µM -4% | [3]; at 100.0 µM 7% | [4]; at 1.2 µM 2% | [4]; at 3.7 µM -2% | [4]; at 11.0 µM 7% | [4]; at 33.0 µM -5% | [4]; at 100.0 µM 7% | [5]; at 1.2 µM 2% | [5]; at 3.7 µM 3% | [5]; [17] 9% | [5]; at 11.0 µM -7% | [5]; at 33.0 µM 3% | [5]; [18] 49% | [5]; at 100.0 µM 6% | [6]; at 1.2 µM 10% | [6]; at 3.7 µM -1% | [6]; [17] 4% | [6]; at 11.0 µM -2% | [6]; at 33.0 µM -4% | [6]; [18] -14% | [6]; at 100.0 µM 7% | [7]; at 1.2 µM 6% | [7]; at 3.7 µM 0% | [7]; at 11.0 µM 4% | [7]; at 33.0 µM 1% | [7]; at 100.0 µM 9% | [8]; [17] -5% | [8]; [18] 21% | [9]; at 1.2 µM 10% | [9]; at 3.7 µM -4% | [9]; at 11.0 µM 0% | [9]; at 33.0 µM -1% | [9]; at 100.0 µM 6% | [10]; [17] -7% | [10]; [18] 31% | [11]; at 1.2 µM -6% | [11]; at 3.7 µM 1% | [11]; [17] -16% | [11]; at 11.0 µM 6% | [11]; at 33.0 µM -1% | [11]; [18] 17% | [11]; at 100.0 µM 3% | [12]; at 1.2 µM 1% | [12]; at 3.7 µM 2% | [12]; at 11.0 µM 3% | [12]; at 33.0 µM 3% | [12]; at 100.0 µM 8% | [13]; at 1.2 µM 5% | [13]; at 3.7 µM -2% | [13]; at 11.0 µM 4% | [13]; at 33.0 µM -1% | [13]; at 100.0 µM 6% | [14]; at 1.2 µM 0% | [14]; at 3.7 µM -2% | [14]; at 11.0 µM -1% | [14]; at 33.0 µM -3% | [14]; at 100.0 µM 3% | [15]; [17] 1% | [15]; [18] 21% | [16]; at 1.2 µM 2% | [16]; at 3.7 µM -4% | [16]; at 11.0 µM -4% | [16]; at 33.0 µM -18% | [16]; at 100.0 µM 4%

O=[n+]1c2ccccc2n([O-])c2cc(Br)ccc21
inactive: [2]; at 1.2 µM 7% | [2]; at 3.7 µM 43% | [4]; at 1.2 µM 5% | [4]; at 3.7 µM 5% | [4]; at 11.0 µM 51% | [6]; at 1.2 µM 18% | [6]; at 3.7 µM 52% | [7]; at 1.2 µM 36% | [7]; at 3.7 µM 56% | [8]; [17] 66% | [9]; at 1.2 µM 6% | [9]; at 3.7 µM 9% | [9]; at 11.0 µM 38% | [10]; [17] 19% | [11]; at 1.2 µM 42% | [11]; at 3.7 µM 63% | [11]; [17] 63% | [12]; at 1.2 µM 47% | [12]; at 3.7 µM 69% | [13]; at 1.2 µM -3% | [13]; at 3.7 µM 19% | [13]; at 11.0 µM 61% | [14]; at 1.2 µM 34% | [14]; at 3.7 µM 39%
active: [1]; at 1.2 µM 94% | [1]; at 3.7 µM 98% | [1]; at 11.0 µM 98% | [1]; at 33.0 µM 98% | [1]; at 100.0 µM 98% | [2]; at 11.0 µM 82% | [2]; at 33.0 µM 99% | [2]; at 100.0 µM 98% | [3]; at 1.2 µM 96% | [3]; at 3.7 µM 98% | [3]; at 11.0 µM 99% | [3]; at 33.0 µM 99% | [3]; at 100.0 µM 97% | [4]; at 33.0 µM 99% | [4]; at 100.0 µM 98% | [5]; at 1.2 µM 86% | [5]; at 3.7 µM 97% | [5]; [17] 96% | [5]; at 11.0 µM 98% | [5]; at 33.0 µM 99% | [5]; [18] 98% | [5]; at 50.0 µM 99.2% | [5]; at 100.0 µM 97% | [6]; [17] 85% | [6]; at 11.0 µM 92% | [6]; at 33.0 µM 99% | [6]; [18] 99% | [6]; at 50.0 µM 99.3% | [6]; at 100.0 µM 98% | [7]; at 11.0 µM 95% | [7]; at 33.0 µM 100% | [7]; at 100.0 µM 98% | [8]; [18] 99% | [8]; at 50.0 µM 99.2% | [9]; at 33.0 µM 99% | [9]; at 100.0 µM 98% | [10]; [18] 99% | [10]; at 50.0 µM 94.6% | [11]; at 11.0 µM 96% | [11]; at 33.0 µM 99% | [11]; [18] 99% | [11]; at 50.0 µM 99.4% | [11]; at 100.0 µM 99% | [12]; at 11.0 µM 99% | [12]; at 33.0 µM 100% | [12]; at 100.0 µM 98% | [13]; at 33.0 µM 99% | [13]; at 100.0 µM 98% | [14]; at 11.0 µM 97% | [14]; at 33.0 µM 99% | [14]; at 100.0 µM 98% | [15]; [17] 87% | [15]; [18] 98% | [15]; at 50.0 µM 99.2% | [16]; at 1.2 µM 84% | [16]; at 3.7 µM 92% | [16]; at 11.0 µM 98% | [16]; at 33.0 µM 99% | [16]; at 100.0 µM 98%
